# Data as given in article PMC7862700, “An all-to-all approach to the identification of sequence-specific readers for epigenetic DNA modifications on cytosine”.
# Legend:
# Assay in all cases: DAPPL (digital affinity profiling via proximity ligation, sequencing); 10 mM Tris-HCl pH 7.5, 50 mM NaCl, 1 mM DTT, 4% glycerol, room temperature, 30 min; GST-TFs on glutathione beads, 16-mer random dsDNA library, 0.1% formaldehyde crosslink after washing; high values mean tight binding
# FEV = target: T1, FEV (Homo sapiens, UniProt Q99581 1-238); conditions: protein: recombinant; tags: N-terminal GST; dsDNA, one strand shown
# T1 sequence: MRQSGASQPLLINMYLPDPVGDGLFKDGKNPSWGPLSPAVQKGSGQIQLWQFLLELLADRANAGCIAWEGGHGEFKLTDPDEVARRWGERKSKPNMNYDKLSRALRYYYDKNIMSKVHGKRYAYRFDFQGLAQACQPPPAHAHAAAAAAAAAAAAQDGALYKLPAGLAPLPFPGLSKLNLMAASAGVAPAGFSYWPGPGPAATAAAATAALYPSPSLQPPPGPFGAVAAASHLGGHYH
# Outline: (§1)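 Binding signal is each hexamer's read frequency for a factor divided by its frequency in the tag-only sample. The factors were GST-fused human transcription factors from yeast, captured on glutathione beads, DNA-barcoded and pooled with that sample. Pools were incubated with 200 nmole of a random double-stranded 16-mer DNA library in Tris/NaCl/DTT/glycerol buffer at room temperature for 30 min, then washed, crosslinked with 0.1% formaldehyde, proximity-ligated with BsaI/T4 ligase (1 h, 37 °C), PCR-amplified and sequenced on an Illumina NextSeq500.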
# ETV5 = ETV5 (Homo sapiens, UniProt P41161 1-510); conditions: protein: recombinant; tags: N-terminal GST; dsDNA, one strand shown
# Outline: as §1
# HSF1 = HSF1 (Homo sapiens, UniProt Q00613 1-529); conditions: protein: recombinant; tags: N-terminal GST; chain copies: 3; dsDNA, one strand shown
# Outline: as §1
# SPIC = target: T2, SPIC (Homo sapiens, UniProt Q8N5J4 1-248); conditions: protein: recombinant; tags: N-terminal GST; dsDNA, one strand shown
# T2 sequence: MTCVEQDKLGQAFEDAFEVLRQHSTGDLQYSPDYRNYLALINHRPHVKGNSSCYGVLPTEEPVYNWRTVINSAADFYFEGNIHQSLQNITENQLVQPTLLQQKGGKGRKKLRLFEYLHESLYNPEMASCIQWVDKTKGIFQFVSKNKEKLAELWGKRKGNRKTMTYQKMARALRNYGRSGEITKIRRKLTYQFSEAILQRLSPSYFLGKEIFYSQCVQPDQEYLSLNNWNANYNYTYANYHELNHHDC
# Outline: as §1
# ELF4 = ELF4 (Homo sapiens, UniProt Q99607 1-663); conditions: protein: recombinant; tags: N-terminal GST; dsDNA, one strand shown
# Outline: as §1
# ELK4 = target: T3, ELK4 (Homo sapiens, UniProt P28324-2 1-405); conditions: protein: recombinant; tags: N-terminal GST; dsDNA, one strand shown
# T3 sequence: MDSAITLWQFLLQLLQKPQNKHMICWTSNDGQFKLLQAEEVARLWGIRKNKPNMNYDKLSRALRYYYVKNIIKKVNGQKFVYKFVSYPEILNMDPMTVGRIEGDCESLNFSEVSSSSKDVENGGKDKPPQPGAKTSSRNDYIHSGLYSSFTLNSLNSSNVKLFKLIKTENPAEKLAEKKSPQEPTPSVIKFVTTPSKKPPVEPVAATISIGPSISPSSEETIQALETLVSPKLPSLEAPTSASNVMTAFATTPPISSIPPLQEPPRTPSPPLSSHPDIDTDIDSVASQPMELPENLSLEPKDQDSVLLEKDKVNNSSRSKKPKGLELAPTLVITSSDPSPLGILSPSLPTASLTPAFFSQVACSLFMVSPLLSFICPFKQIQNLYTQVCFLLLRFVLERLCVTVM
# Outline: as §1
# ETV2 = target: T4, ETV2 (Homo sapiens, UniProt O00321 1-342); conditions: protein: recombinant; tags: N-terminal GST; dsDNA, one strand shown
# T4 sequence: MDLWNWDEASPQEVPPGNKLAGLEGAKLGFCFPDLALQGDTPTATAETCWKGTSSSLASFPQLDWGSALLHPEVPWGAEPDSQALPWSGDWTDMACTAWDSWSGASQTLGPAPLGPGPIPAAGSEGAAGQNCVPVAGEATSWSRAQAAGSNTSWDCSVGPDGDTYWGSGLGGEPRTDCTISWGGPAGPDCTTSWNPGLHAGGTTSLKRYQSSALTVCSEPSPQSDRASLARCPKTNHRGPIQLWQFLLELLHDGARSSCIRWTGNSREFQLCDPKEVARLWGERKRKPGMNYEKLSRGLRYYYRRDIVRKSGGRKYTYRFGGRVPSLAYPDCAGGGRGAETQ
# Outline: as §1
# ELF3 = target: T5, ELF3 (Homo sapiens, UniProt P78545 1-371); conditions: protein: recombinant; tags: N-terminal GST; dsDNA, one strand shown
# T5 sequence: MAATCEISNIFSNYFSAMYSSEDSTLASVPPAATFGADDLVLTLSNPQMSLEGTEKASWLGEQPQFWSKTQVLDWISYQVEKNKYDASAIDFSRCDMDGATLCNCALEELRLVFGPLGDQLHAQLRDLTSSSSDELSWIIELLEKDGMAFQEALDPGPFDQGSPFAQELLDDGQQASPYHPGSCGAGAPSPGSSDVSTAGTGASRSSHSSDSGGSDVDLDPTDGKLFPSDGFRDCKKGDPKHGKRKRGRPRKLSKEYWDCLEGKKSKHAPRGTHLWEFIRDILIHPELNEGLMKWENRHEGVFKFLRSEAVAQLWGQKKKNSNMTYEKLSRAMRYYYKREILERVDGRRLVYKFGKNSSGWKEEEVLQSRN
# Outline: as §1
# CRX = CRX (Homo sapiens, UniProt O43186 1-299); conditions: protein: recombinant; tags: N-terminal GST; dsDNA, one strand shown
# Outline: as §1
# ETV1 = ETV1 (Homo sapiens, UniProt P50549 1-477); conditions: protein: recombinant; tags: N-terminal GST; dsDNA, one strand shown
# Outline: as §1
# ERF = target: T6, ERF (Homo sapiens, UniProt P50548 1-548); conditions: protein: recombinant; tags: N-terminal GST; dsDNA, one strand shown
# T6 sequence: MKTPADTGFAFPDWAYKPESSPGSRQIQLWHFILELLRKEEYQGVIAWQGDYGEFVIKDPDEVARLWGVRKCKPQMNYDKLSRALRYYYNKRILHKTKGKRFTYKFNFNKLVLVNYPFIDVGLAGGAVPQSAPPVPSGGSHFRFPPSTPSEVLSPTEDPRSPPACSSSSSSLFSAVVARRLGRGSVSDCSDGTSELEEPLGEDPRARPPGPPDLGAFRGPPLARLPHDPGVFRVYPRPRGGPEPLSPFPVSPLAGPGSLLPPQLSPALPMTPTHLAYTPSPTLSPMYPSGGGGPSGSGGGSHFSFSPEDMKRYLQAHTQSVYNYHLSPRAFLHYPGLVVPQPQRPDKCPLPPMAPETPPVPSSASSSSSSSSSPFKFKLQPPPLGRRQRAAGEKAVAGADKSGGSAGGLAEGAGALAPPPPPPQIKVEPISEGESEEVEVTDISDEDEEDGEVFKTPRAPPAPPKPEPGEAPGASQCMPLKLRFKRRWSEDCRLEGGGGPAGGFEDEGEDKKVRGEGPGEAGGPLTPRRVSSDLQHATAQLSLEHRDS
# Outline: as §1
# ETV3L = target: T7, ETV3L (Homo sapiens, UniProt Q6ZN32 1-361); conditions: protein: recombinant; tags: N-terminal GST; dsDNA, one strand shown
# T7 sequence: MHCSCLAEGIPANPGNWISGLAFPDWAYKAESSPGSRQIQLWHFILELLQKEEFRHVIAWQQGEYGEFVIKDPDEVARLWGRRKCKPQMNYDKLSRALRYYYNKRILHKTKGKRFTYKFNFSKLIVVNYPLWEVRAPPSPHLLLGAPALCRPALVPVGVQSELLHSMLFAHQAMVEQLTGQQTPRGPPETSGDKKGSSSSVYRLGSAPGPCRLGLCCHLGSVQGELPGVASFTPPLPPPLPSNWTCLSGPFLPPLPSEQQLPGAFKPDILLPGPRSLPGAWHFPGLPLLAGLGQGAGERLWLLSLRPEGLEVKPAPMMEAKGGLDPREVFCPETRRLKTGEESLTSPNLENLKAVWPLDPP
# Outline: as §1
# ETS2 = target: T8, ETS2 (Homo sapiens, UniProt P15036 1-469); conditions: protein: recombinant; tags: N-terminal GST; dsDNA, one strand shown
# T8 sequence: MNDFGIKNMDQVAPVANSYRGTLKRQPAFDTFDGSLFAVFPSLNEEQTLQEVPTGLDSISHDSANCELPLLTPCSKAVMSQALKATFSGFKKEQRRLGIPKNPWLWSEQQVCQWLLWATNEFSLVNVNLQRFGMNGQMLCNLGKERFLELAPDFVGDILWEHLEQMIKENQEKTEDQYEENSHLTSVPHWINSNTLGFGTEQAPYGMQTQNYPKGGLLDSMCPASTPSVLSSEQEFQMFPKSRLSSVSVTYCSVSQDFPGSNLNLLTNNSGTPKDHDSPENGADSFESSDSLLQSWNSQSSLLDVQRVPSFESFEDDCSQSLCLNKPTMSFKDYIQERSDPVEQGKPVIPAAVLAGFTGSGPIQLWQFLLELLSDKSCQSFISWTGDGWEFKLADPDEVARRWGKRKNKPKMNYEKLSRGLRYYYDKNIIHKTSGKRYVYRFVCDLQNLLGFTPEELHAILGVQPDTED
# Outline: as §1
# SPDEF = target: T9, SPDEF (Homo sapiens, UniProt O95238 1-335); conditions: protein: recombinant; tags: N-terminal GST; dsDNA, one strand shown
# T9 sequence: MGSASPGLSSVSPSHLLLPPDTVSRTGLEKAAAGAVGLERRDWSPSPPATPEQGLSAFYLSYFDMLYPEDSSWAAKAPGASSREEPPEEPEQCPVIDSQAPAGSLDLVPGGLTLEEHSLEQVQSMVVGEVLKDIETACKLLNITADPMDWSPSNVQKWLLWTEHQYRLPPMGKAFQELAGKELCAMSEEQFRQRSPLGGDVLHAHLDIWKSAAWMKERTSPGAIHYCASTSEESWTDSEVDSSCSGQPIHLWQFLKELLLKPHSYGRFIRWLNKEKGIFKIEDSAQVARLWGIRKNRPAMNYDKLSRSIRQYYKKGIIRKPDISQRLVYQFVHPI
# Outline: as §1
# ETV7 = target: T10, ETV7 (Homo sapiens, UniProt Q9Y603 1-341); conditions: protein: recombinant; tags: N-terminal GST; dsDNA, one strand shown
# T10 sequence: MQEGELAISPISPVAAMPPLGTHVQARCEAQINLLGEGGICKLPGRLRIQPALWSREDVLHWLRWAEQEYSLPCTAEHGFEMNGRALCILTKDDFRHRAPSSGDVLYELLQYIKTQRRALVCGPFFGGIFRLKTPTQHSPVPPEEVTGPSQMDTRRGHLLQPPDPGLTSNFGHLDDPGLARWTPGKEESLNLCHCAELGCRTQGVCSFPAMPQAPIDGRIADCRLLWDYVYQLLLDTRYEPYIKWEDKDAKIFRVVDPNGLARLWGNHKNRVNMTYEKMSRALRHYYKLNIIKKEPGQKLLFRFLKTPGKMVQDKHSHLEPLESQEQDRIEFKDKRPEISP
# Outline: as §1
# ELF5 = target: T11, ELF5 (Homo sapiens, UniProt Q9UKW6-2 1-255); conditions: protein: recombinant; tags: N-terminal GST; dsDNA, one strand shown
# T11 sequence: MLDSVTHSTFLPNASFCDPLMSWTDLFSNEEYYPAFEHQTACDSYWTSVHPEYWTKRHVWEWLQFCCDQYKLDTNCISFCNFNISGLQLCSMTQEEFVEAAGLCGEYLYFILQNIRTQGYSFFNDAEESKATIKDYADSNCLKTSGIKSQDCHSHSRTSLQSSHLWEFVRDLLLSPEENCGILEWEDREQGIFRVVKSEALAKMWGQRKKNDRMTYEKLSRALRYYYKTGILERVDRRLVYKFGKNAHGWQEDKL
# Outline: as §1
# ETV3 = target: T12, ETV3 (Homo sapiens, UniProt P41162-2 1-143); conditions: protein: recombinant; tags: N-terminal GST; dsDNA, one strand shown
# T12 sequence: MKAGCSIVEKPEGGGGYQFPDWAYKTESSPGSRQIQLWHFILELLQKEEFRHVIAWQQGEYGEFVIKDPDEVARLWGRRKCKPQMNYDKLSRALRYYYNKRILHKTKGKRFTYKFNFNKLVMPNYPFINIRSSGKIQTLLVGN
# Outline: as §1
# ETV6 = ETV6 (Homo sapiens, UniProt P41212 1-452); conditions: protein: recombinant; tags: N-terminal GST; dsDNA, one strand shown
# Outline: as §1
# Sequence of HSF1 (Q00613 whole entry): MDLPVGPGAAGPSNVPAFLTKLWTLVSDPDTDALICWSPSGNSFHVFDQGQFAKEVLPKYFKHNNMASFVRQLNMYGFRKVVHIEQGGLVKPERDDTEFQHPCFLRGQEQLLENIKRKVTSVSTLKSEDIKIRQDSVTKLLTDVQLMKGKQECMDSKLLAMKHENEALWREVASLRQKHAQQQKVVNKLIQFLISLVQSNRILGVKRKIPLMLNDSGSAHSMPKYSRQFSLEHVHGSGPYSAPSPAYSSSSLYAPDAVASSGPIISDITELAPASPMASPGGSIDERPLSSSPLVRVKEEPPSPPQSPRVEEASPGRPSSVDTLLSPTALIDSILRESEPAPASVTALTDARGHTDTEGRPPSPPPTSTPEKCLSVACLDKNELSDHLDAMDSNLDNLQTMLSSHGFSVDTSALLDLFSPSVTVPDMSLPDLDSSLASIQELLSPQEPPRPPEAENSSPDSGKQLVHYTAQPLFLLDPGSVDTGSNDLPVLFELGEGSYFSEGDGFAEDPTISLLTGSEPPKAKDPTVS
# Sequence of ELF4 (Q99607 whole entry): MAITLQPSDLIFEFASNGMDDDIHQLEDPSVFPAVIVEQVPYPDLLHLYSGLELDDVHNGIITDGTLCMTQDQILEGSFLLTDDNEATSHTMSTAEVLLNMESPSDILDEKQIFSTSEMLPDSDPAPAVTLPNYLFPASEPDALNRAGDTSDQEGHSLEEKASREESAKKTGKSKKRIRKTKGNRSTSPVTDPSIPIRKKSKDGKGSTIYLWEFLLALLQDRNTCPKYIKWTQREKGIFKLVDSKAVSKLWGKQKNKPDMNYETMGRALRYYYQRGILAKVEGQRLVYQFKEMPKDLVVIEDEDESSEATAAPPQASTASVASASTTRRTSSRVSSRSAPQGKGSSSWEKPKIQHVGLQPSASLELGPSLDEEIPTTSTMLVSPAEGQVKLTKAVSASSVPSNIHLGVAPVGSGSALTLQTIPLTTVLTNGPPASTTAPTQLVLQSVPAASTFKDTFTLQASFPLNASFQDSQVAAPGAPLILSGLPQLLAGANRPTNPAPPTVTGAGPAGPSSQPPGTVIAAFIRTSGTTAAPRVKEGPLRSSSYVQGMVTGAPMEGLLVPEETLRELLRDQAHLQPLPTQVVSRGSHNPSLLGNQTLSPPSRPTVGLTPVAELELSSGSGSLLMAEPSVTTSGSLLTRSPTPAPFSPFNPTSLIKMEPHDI
# Sequence of ETV1 (P50549 whole entry): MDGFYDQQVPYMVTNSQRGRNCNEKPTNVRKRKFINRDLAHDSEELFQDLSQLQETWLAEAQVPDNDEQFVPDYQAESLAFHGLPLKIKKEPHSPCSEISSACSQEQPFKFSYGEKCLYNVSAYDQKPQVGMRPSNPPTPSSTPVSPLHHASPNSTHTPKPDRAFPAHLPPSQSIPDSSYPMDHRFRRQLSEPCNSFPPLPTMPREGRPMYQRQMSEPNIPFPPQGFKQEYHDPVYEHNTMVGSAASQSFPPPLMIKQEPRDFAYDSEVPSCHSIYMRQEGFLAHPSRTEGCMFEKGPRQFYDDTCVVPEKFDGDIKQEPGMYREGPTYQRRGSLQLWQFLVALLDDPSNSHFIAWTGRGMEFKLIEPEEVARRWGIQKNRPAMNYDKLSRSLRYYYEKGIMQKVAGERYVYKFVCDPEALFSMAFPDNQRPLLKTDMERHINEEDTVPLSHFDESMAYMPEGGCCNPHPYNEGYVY
# Sequence of CRX (O43186 whole entry): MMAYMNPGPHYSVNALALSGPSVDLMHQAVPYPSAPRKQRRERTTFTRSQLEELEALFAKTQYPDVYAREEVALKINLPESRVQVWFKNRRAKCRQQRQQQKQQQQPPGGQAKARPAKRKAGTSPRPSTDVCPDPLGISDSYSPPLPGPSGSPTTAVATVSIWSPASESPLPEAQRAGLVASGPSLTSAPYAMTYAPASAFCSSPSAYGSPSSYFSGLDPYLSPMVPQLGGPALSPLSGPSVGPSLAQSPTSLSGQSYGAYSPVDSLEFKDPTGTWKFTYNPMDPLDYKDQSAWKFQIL
# Sequence of ETV5 (P41161 whole entry): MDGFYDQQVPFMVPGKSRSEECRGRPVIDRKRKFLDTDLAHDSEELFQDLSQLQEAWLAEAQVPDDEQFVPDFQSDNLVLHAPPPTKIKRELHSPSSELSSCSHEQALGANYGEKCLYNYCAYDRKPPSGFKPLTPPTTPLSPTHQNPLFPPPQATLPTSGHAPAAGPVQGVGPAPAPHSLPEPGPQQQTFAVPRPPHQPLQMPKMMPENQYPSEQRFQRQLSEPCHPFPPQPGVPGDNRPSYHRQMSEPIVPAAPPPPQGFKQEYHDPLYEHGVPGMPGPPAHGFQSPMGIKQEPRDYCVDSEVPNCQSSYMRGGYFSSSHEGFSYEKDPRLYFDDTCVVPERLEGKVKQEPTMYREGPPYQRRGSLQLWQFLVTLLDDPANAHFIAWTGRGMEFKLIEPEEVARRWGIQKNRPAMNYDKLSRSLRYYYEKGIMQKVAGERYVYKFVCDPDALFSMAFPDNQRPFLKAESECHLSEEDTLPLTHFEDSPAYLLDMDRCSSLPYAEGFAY
# Sequence of ETV6 (P41212 whole entry): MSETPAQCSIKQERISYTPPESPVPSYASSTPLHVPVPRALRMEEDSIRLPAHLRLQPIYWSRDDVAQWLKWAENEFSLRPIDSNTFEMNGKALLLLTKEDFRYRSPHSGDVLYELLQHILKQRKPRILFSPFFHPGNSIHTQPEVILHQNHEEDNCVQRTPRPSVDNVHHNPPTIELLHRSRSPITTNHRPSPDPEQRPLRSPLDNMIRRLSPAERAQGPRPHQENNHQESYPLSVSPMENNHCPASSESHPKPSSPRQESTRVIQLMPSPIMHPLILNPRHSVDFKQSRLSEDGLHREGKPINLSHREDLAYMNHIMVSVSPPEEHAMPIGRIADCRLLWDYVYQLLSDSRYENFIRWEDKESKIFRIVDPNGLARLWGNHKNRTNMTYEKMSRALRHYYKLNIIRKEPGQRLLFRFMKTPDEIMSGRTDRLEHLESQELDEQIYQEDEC
sequence,measurement,setting,value
TCTACC,binding signal,FEV,"1.52 fold enrichment (6-mer frequency, TF over GST control)"
same,binding signal,ETV5,"1.52 fold enrichment (6-mer frequency, TF over GST control)"
same,binding signal,HSF1,"1.67 fold enrichment (6-mer frequency, TF over GST control)"
same,binding signal,SPIC,"1.53 fold enrichment (6-mer frequency, TF over GST control)"
same,binding signal,ELF4,"1.56 fold enrichment (6-mer frequency, TF over GST control)"
same,binding signal,ELK4,"1.48 fold enrichment (6-mer frequency, TF over GST control)"
same,binding signal,ETV2,"1.39 fold enrichment (6-mer frequency, TF over GST control)"
same,binding signal,ELF3,"1.53 fold enrichment (6-mer frequency, TF over GST control)"
same,binding signal,CRX,"1.44 fold enrichment (6-mer frequency, TF over GST control)"
same,binding signal,ETV1,"1.57 fold enrichment (6-mer frequency, TF over GST control)"
same,binding signal,ERF,"1.73 fold enrichment (6-mer frequency, TF over GST control)"
same,binding signal,ETV3L,"1.78 fold enrichment (6-mer frequency, TF over GST control)"
same,binding signal,ETS2,"1.6 fold enrichment (6-mer frequency, TF over GST control)"
same,binding signal,SPDEF,"1.6 fold enrichment (6-mer frequency, TF over GST control)"
same,binding signal,ETV7,"1.44 fold enrichment (6-mer frequency, TF over GST control)"
same,binding signal,ELF5,"1.61 fold enrichment (6-mer frequency, TF over GST control)"
same,binding signal,ETV3,"1.52 fold enrichment (6-mer frequency, TF over GST control)"
same,binding signal,ETV6,"1.54 fold enrichment (6-mer frequency, TF over GST control)"
